SMILES strings stand for the structures. About 31,000 (8.9%) of roughly 350,000 compounds were called active. About 15% were inconclusive and are not listed. Many of the other results were omitted from the sample, so actives are more common in it than they were. Values without a mark were called inactive. Calls come from the whole dose curve; as a rule, active = well fitted inhibition curve with a large enough effect; inconclusive = small, poorly fitted or top-dose-only effect; inactive = no such curve, though single readings can be large or run the other way.
% is set by controls: 0 for no effect and ±100 for the full control effect; potency is the fitted concentration of half-maximal effect.

The target of the assay is Histone-lysine N-methyltransferase EHMT2 (Homo sapiens) (UniProt Q96KQ7). Kind of assay: qHTS Assay for Inhibitors of Histone Lysine Methyltransferase G9a. Note: nearly all actives have a fitted effect of over 75% in size. The note with it: G9a H3K9 monomethylation, AlphaScreen, 2 h; series mostly up to 59 µM; activity, negative = inhibition: at the top concentration. The method in brief: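 Quantitative HTS format: methyltransferase activity on a biotin-tagged H3K9 peptide is measured by AlphaScreen, using a rabbit anti-monomethyl-H3K9 antibody with streptavidin donor and anti-IgG acceptor beads. Final levels are 20 nM enzyme, 500 nM peptide, 20 uM SAM; 2 h RT.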
Histone-lysine N-methyltransferase EHMT2 (Homo sapiens), sequence (Q96KQ7 913-1193 limits assumed): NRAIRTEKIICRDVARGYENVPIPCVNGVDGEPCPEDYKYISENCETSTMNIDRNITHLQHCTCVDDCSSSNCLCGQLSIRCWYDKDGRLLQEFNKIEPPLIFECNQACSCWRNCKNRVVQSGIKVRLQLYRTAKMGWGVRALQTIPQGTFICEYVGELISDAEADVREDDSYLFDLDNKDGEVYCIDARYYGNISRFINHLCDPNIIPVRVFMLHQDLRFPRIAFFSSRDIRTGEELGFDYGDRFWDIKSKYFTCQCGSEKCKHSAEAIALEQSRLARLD
On the technique in general: Quantitative high-throughput screening tests each substance at several concentrations.
On to `CCOC(=O)c1cccc(NC(=O)c2cc(CN3CCCC3)on2)c1`, for which the “activity, negative = inhibition” value was 2.39%.

On to `Cc1cc(C)cc(Nc2ncnc3onc(-c4ccc(F)cc4)c23)c1`, for which the “activity, negative = inhibition” value is -3.93%.

Take `Cc1ccc(Cn2c(=N)c(S(=O)(=O)c3ccc(C)cc3)cc3c(=O)n4ccccc4nc32)cc1`: the activity, negative = inhibition was 12.9% [at 102 µM].

As to `COc1ccccc1N1CCN(c2ccc(=O)n(CC(=O)NCc3ccc(OC(C)C)cc3)n2)CC1`, the “activity, negative = inhibition” value was -1.85%.

Turning to `NS(=O)(=O)c1ccc(NC(=O)C(=O)Nc2ccc3nc4n(c(=O)c3c2)CCCCC4)cc1`, the “activity, negative = inhibition” value was -25.2%.

For `CC1Cc2ccccc2N1CC(=O)Nc1ccc(S(N)(=O)=O)cc1` (configuration not stated), the “activity, negative = inhibition” value is -108%.

As to `CCN(CC(=O)Nc1c(F)cccc1F)C(=O)c1ccc(S(=O)(=O)N2CCCCC2)cc1`, the activity, negative = inhibition is 0.134% [at 12.7 µM].

Take `O=C(N[C@@H](Cc1c[nH]c2ccccc12)C(=O)O)OCC1c2ccccc2-c2ccccc21`: the “activity, negative = inhibition” value is -0.61% [at 0.501 µM].

In the case of `N#Cc1ccccc1CN1C(=O)S/C(=C/c2cccn2-c2cccc(C(=O)O)c2)C1=O`, the Potency is 44.7 µM (active).

As for `CCN(C(=O)Cc1c(C(=O)O)n(CC)c2ccccc12)c1ccccc1C`, the “activity, negative = inhibition” value was 26.7% [at 0.501 µM].

For the molecule `CCCOc1ccc(C2c3c(-c4ccccc4O)n[nH]c3C(=O)N2Cc2cccnc2)cc1` (configuration not stated), the “activity, negative = inhibition” value is -1.26%.

For `NC(=O)CSc1nc2c(oc3ccccc32)c(=O)n1Cc1ccccc1`, the “activity, negative = inhibition” value was 0.31%.

For `Cc1nn(C)c(Oc2ccccc2)c1[N+](=O)[O-]`, the “activity, negative = inhibition” value is -3.5%.

As to `Cc1cc(Cl)ccc1OCC(=O)N(Cc1ccc(N(C)C)cc1)C1CCS(=O)(=O)C1` (configuration not stated), the Potency was 10 µM (active).

Take `CCCCn1c(CNC(=O)C23CC4CC(CC(C4)C2)C3)nnc1SCC(=O)Nc1ccc(C)cc1`: the “activity, negative = inhibition” value is -10.5%.

As to `O=C(CSc1nnc(-c2ccco2)n1Cc1ccccc1)NC(=O)NCc1ccco1`, the “activity, negative = inhibition” value was -51%.

On to `COc1ccc(/C=C/C(=O)Nc2ccc3c(c2)OCCO3)cc1OC`, for which the “activity, negative = inhibition” value was -16.2%.

On to `CC(C)c1ccc(C(=O)NCCCc2ccccc2)cc1`, for which the “activity, negative = inhibition” value is 68.5%.

As for `O=C(CC1C(=O)NCCN1Cc1ccc(-c2ccccc2)cc1)NCC1CCOCC1` (configuration not stated), the “activity, negative = inhibition” value was -23.9% [at 102 µM].

For `CCN1C(=O)/C(=C2/Sc3ccccc3N2CCCS(=O)(=O)O)SC1=S`, the Potency was 39.8 µM (active).

`COc1ccccc1C(=O)NCCC(=O)NC1=NCCS1`: the “activity, negative = inhibition” value was 43% [at 12.7 µM].

Consider `CCOc1ccc(CNCc2c(C(=O)O)c(C)n(Cc3cccc(OC)c3)c2C)cc1OC`, for which the “activity, negative = inhibition” value was 2.42%.

`O=C(N/N=C/c1ccc(O)c2ccccc12)c1cccnc1`: the activity, negative = inhibition was 17.3% [at 102 µM].

Regarding `Cc1c(C(=O)NCC(c2ccco2)N2CCCC2)oc2ccc(Cl)cc12` (configuration not stated), the “activity, negative = inhibition” value is 0.391%.

As for `CC(C)c1ccc(C2C(C(=O)c3ccco3)=C(O)C(=O)N2CC2CCCO2)cc1` (configuration not stated), the Potency is 44.7 µM (active).

Turning to `O=C(O)c1cccc(S(=O)(=O)Nc2ccc(O)cc2Sc2nc3ccccc3s2)c1`, the Potency was 7.94 µM (active).

Take `COc1ccc(C2/C(=C(/O)c3ccc(OC(C)C)cc3)C(=O)C(=O)N2CCCN2CCOCC2)cc1` (configuration not stated): the Potency was 44.7 µM (active).

These data come from PubChem BioAssay AID504332 (National Center for Advancing Translational Sciences (NCATS), 2011).
